Results as given in PubChem BioAssay AID720541 (National Center for Advancing Translational Sciences (NCATS), 2013).
Out of some 1,300 compounds screened, about 420 (32%) were called active. Inconclusive results (about 32%) are left out. The call rests on the fitted dose curve; in most records, active means well fitted inhibition curve with a large enough effect; inconclusive means small, poorly fitted or top-dose-only effect; inactive means no such curve, though single readings can be large or run the other way. The list shows a part of the results. Entries that show only a call come without a potency.

target: C-terminal-binding protein 1 (Homo sapiens) (UniProt Q13363); assay: qHTS for Inhibitors of the Phosphatase Activity of Eya2: Carboxyl-terminal binding protein (CtBP) Counterscreen for Cherry-picked Compounds; conditions: purified protein-protein binding, AlphaScreen, 3 h; series mostly up to 46.1 µM; further: nearly all actives have a fitted effect of over 65% in size
In short: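 Cherry-picked compounds (final 2.5 nM–46 uM) were incubated 2 h at RT with 25 nM CtBP-6xHIS and 25 nM GST-E1A. Alpha beads (20 ug/mL) were then added for 1 h, light-protected; DMSO and E1A peptide inhibitor wells set the normalization.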
Potency means the concentration at half of the fitted maximal effect.

Row | Structure (SMILES) | Potency
1 | Cc1cc(Br)c(NC(=O)c2ccccc2[N+](=O)[O-])cc1C | inactive
2 | Cc1cc(C)c2c(n1)sc1c(O)cc(=O)[nH]c12 | inactive
3 | O=C(NNC(=O)c1cc2cc(Br)ccc2oc1=O)c1ccc(O)cc1 | inactive
4 | CC1CN(C(=O)c2cc(S(=O)(=O)N(C)c3ccc(F)cc3)ccc2Cl)CC(C)O1 (stereo not drawn) | inactive
5 | COc1ccc(N)cc1-n1c(C)ccc1C | inactive
6 | CCc1ccc2nc3nc(C)cc(C)c3c(N)c2c1 | 10.7 µM (active)
7 | O=C1/C(=C\c2cccc([N+](=O)[O-])c2O)SC(=S)N1Cc1ccccc1 | 8.49 µM (active)
8 | CCC(C)C(CO)NC(=O)/C=C/[C@H]1O[C@@H](n2cnc3c(NC(=O)c4ccccc4)ncnc32)[C@H](O)[C@@H]1O (stereo partly drawn) | inactive
9 | CCN(CC)S(=O)(=O)c1cc(OC)ccc1N=Nc1ccc(O)c2ncccc12 | inactive
10 | Cc1cccc(C)c1OCc1cc(C(=O)N2CCN(c3ccccc3)CC2C)no1 (stereo not drawn) | inactive
11 | CC(=O)c1cccc(-c2cnc3c(NC=O)cc(-c4ccc(N(C)C)cc4)cn23)c1 | inactive
12 | O=C(O)c1ccccc1-c1ccccc1C(=O)Nc1ccc2oc(=O)c3ccccc3c2c1 | 12 µM (active)
13 | Cc1c(CC(=O)NCC(=O)O)c(=O)oc2cc3occ(-c4ccccc4)c3cc12 | 13.5 µM (active)
14 | CC(Oc1ccc(F)cc1)C(=O)Nc1cc(S(=O)(=O)N2CCCCC2)ccc1N1CCN(C)CC1 (stereo not drawn) | inactive
15 | Cc1ccc(C(=O)N2CCN(c3ccc(NC(=S)NC(=O)c4cccs4)cc3)CC2)cc1 | inactive
16 | Cc1cc(C)nc(-n2nc(C)cc2NC(=O)c2cc3ccccc3oc2=O)n1 | 4.78 µM (active)
17 | CCc1nc2ccc(C(=O)NCCOc3ccc(OC)cc3)cn2c1N(CCC(C)C)CCN(C)C | inactive
18 | CCN(CC)c1ccc(NC(=S)NC(=O)c2cccs2)cc1 | 10.7 µM (active)
19 | CC(C)Cn1c(SC(C)C(=O)Nc2ccc(N3CCOCC3)cc2)nc2ccccc21 (stereo not drawn) | inactive
20 | Oc1c(C(Nc2nc3ccccc3s2)c2ccco2)ccc2cccnc12 (stereo not drawn) | 6.75 µM (active)
21 | CC(C)c1ccc(C2c3[nH]c4ccccc4c3C[C@H]3C(=O)N(c4ccccc4C(=O)N4CCC[C@H]4C(=O)O)C(=O)N23)cc1 (stereo partly drawn) | inactive

Row | Structure (SMILES) | Potency
22 | Cc1nc(NC(=O)c2ccccc2)sc1-c1cc(C(=O)O)nn1Cc1ccccc1 | inactive
23 | CNC(=O)c1ccc(Nc2nnc(-c3ccc(C(N)=O)cc3)c3ccccc23)cc1 | 6.75 µM (active)
24 | O=C(Oc1ccc(C(=S)N2CCOCC2)cc1)c1ccc(F)cc1 | inactive
25 | CCOC(=O)C1CCN(C2=C(NS(=O)(=O)c3ccc(Br)cc3)C(=O)c3ccccc3C2=O)CC1 | 5.36 µM (active)
26 | COc1ccc(C(=O)N2CCOCC2)cc1S(=O)(=O)N1CCCc2ccccc21 | inactive
27 | O=C1c2ccccc2C(=O)N1CCCc1cn(C[C@H]2CC[C@@H]([C@@H]3CC[C@H](Cn4cc(CCCN5C(=O)c6ccccc6C5=O)nn4)O3)O2)nn1 | inactive
28 | COc1cc(OC)c(OC)cc1/C=C1\C=Cc2ccccc21 | 12 µM (active)
29 | O=C(C1=C[C@H](c2ccccc2)C[C@H](OCc2ccc(CO)cc2)O1)N1CCN(Cc2ccccc2)CC1 | inactive
30 | CCOc1ccc2ccccc2c1C(=O)N[C@@H]1C(=O)N2[C@@H]1SC(C)(C)[C@@H]2C(=O)O | inactive
31 | CNC(=O)c1cc2c(cn1)[nH]c1ccccc12 | inactive
32 | CC1CCCN(S(=O)(=O)c2ccc(C(=O)Nc3nnc(-c4ccco4)o3)cc2)C1 (stereo not drawn) | inactive
33 | O=C(Nc1ccon1)c1ccc(N2CCCCC2)c([N+](=O)[O-])c1 | inactive
34 | COc1cc(/C=C2\SC(=S)N(CCC(=O)Nc3cccc(O)c3)C2=O)cc(OC)c1OC | inactive
35 | O=C(Oc1ccc(C(=S)N2CCOCC2)cc1)c1ccccc1 | inactive
36 | C/C=C/c1ccc(OCCSc2nc(C)cc(=O)[nH]2)c(OC)c1 | 10.7 µM (active)
37 | Cc1cc2oc(C(=O)N(Cc3ccc(N(C)C)cc3)CC3CCCO3)c(C)c2cc1C (stereo not drawn) | inactive
38 | O=C(O)c1ccccc1-c1ccccc1C(=O)Nc1ccc2c(c1)[nH]c(=O)c1ccccc12 | 7.57 µM (active)
39 | CN(Cc1ccccc1F)c1nc(-c2cccnc2)nc2ccccc12 | inactive
40 | CCc1nnc2c(N(C)C)nc3ccccc3n12 | 12 µM (active)
41 | Cc1ccc(CNC(=O)C2CCN(S(=O)(=O)c3ccc4nc5c(c(C(=O)O)c4c3)CC(C)CC5)CC2)cc1 (stereo not drawn) | 10.7 µM (active)
42 | O=C(NN1C(=O)/C(=C/C=C/c2ccco2)SC1=S)c1ccncc1 | 12 µM (active)

Row | Structure (SMILES) | Potency
43 | O=c1c(O)cccc2cc(O)c(O)c(O)c12 | 15.1 µM (active)
44 | COc1cc(NC(=O)c2cccs2)c(OC)cc1NC(=O)CCn1nnc2ccccc21 | 12 µM (active)
45 | CC1CCN(CC2C(=O)O[C@@H]3C[C@@]4(C)CCC[C@H](C)C4=C[C@H]23)CC(C)(C)C1 (stereo partly drawn) | inactive
46 | CCOC(=O)N1CCC(NC(=O)c2cc3c(-c4ccccc4F)nn(C)c3s2)CC1 | inactive
47 | COc1cc(N(C)C)c(OC)cc1/C=C1\C=Cc2ccccc21 | 5.36 µM (active)
48 | NC(=O)[C@@H]1CC2(CC(c3cccc(NC(=O)COc4ccc(Cl)cc4)c3)=NO2)CN1C(=O)COc1ccc(Cl)cc1 (stereo partly drawn) | inactive
49 | O=C(Nc1nncs1)c1cc(-c2ccco2)nc2ccccc12 | 13.5 µM (active)
50 | COC(=O)c1ccc(C23CC4(C2)[C@H](CN(CC2CCCCC2)[C@@H]4c2ccccc2)C3c2ccc(Cl)nc2)cc1 (stereo partly drawn) | inactive
51 | CCn1c(SCC(=O)N2CCN(c3ccccc3)CC2)nc2c(c1=O)SC(C)C2 (stereo not drawn) | inactive
52 | COc1ccc(C(=O)Nc2ccc3c(c2)CCCN3C(=O)c2cccs2)c(OC)c1 | 7.57 µM (active)
53 | C=CCn1c(C)cc(C(=O)COc2ccc(N(C)S(=O)(=O)c3ccc(NC(C)=O)cc3)cc2)c1C | inactive
54 | CCCC(=O)NC(=S)Nc1sc2c(c1C(N)=O)CCC2 | inactive
55 | CN1C(=O)/C(=C2\SC(=S)N(NC(=O)c3cccnc3)C2=O)c2ccccc21 | 15.1 µM (active)
56 | Cc1ccc(OCC(=O)Nc2cc(NC(=O)COc3ccc(C)c(C)c3)cc(C(=O)O)c2)cc1C | inactive
57 | CCn1ccnc1CNCc1cn(-c2cc(C)ccc2C)nc1-c1ccccc1 | 8.49 µM (active)
58 | Clc1cccc(-c2ccc(CNCc3ccccn3)o2)c1 | 16.9 µM (active)
59 | CC1CCN(C2=C(NS(=O)(=O)c3ccc(Br)cc3)C(=O)c3ccccc3C2=O)CC1 | 5.36 µM (active)
60 | CC(=O)Oc1cccc(C(=O)Nc2cccc(C(=O)Nc3ccccc3C(=O)O)c2)c1 | 8.49 µM (active)
61 | COc1cc(N)c(Cl)cc1C(=O)N[C@H]1CCN(CCCOc2ccc(F)cc2)C[C@H]1OC | inactive
62 | O=C(O)c1c(C(=O)N2N=C3/C(=C/c4ccccc4)CCCC3C2c2ccccc2)cccc1[N+](=O)[O-] (stereo not drawn) | inactive
63 | Cc1c(C(=O)O)c(O)cc2c1C(=O)c1c(O)c([C@H]3O[C@H](CO)[C@@H](O)[C@H](O)[C@H]3O)c(O)c(O)c1C2=O | 19 µM (active)
